Inconclusive results are not listed. The source made the active and inactive calls. Calls follow the shape of the dose curve; as a rule, active = well fitted cell-killing curve with a large enough effect; inconclusive = small, poorly fitted or top-dose-only effect, or effect the other way; inactive = no such curve, though single readings can be large or run the other way. Starred links: 1 amine or outer side, 2 acyl side, 3 side chain; linkers in the order of their positions; H or OH if unused. Positions of bridges follow the written chain, without caps; N, C: chain ends. Non-standard residues stand in square brackets, D forms with d. Residues, ends and D or L forms follow the SMILES beside them. Chains are numbered I, II in the order given. Actinocin(9to1) = Cc1c2oc3c(C)ccc(C(=O)[*:1])c3nc-2c(C(=O)[*:2])c(N)c1=O; NMeV = CN[CH](C(=O)O)C(C)C; Sar = CNCC(=O)O
Assays:
[1] = Quantitative High-Throughput drug screen in 47 multiple myeloma cell lines against the NCATS MIPE library collection: OCIMY1_PLB cell viability assay (AID 1918979); details: OCI-MY1 myeloma viability, CellTiter-Glo ATP, 48 h; series mostly up to 45.8 µM;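 also: 100% = DMSO-only wells and 0% = cell-free media-only wells; nearly all actives have a fitted effect of over 35% in size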
Outline: (§1)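 MIPE 4.0 approved/investigational drugs; 500 cells/well; 48 h 37 °C humidified 5% CO2; CTG luminescence readout; DMSO = 100%, media = 0% viability.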

[2] = Quantitative High-Throughput drug screen in 47 multiple myeloma cell lines against the NCATS MIPE library collection: MM1R_ATCC cell viability assay (AID 1918981); details: MM1R multiple myeloma cells, CellTiter-Glo viability, 48 h; series mostly up to 45.8 µM; also: nearly all actives have a fitted effect of over 35% in size; also: potency is read from the fitted curve at half-maximal effect
Outline: as §1

[3] = Quantitative High-Throughput drug screen in 47 multiple myeloma cell lines against the NCATS MIPE library collection: KMS28PE_JCRB cell viability assay (AID 1918983); details: KMS28PE multiple myeloma viability, CellTiter-Glo ATP, 48 h; series mostly up to 45.8 µM; also: nearly all actives have a fitted effect of over 35% in size
Outline: as §1

[4] = Quantitative High-Throughput drug screen in 47 multiple myeloma cell lines against the NCATS MIPE library collection: KMS34_JCRB cell viability assay (AID 1918985); details: KMS34 myeloma viability, CellTiter-Glo ATP luminescence, 48 h; series mostly up to 45.8 µM; also: nearly all actives have a fitted effect of over 40% in size; also: potency is read from the fitted curve at half-maximal effect
Outline: as §1

[5] = Quantitative High-Throughput drug screen in 47 multiple myeloma cell lines against the NCATS MIPE library collection: OCIMY5_PLB cell viability assay (AID 1918988); details: OCI-MY5 myeloma viability, ATP luminescence, 48 h; series mostly up to 45.8 µM; also: nearly all actives have a fitted effect of over 65% in size; also: potency is read from the fitted curve at half-maximal effect
Outline: as §1

[6] = Quantitative High-Throughput drug screen in 47 multiple myeloma cell lines against the NCATS MIPE library collection: SKMM1_PLB cell viability assay (AID 1919863); details: SKMM1 myeloma viability, CellTiter-Glo ATP, 48 h; viability: active compounds read low; also: nearly all actives have a fitted effect of over 35% in size
Outline: as §1

[7] = Quantitative High-Throughput drug screen in 47 multiple myeloma cell lines against the NCATS MIPE library collection: U266_ATCC cell viability assay (AID 1919864); details: U266 myeloma viability, CellTiter-Glo ATP luminescence, 48 h; series mostly up to 45.8 µM
Outline: as §1

[8] = Quantitative High-Throughput drug screen in 47 multiple myeloma cell lines against the NCATS MIPE library collection: XG6_PLB cell viability assay (AID 1919865); details: XG6 myeloma viability, CellTiter-Glo ATP luminescence, 48 h; series mostly up to 45.8 µM; also: nearly all actives have a fitted effect of over 40% in size
Outline: as §1

[9] = Quantitative High-Throughput drug screen in 47 multiple myeloma cell lines against the NCATS MIPE library collection: VP6_DJ cell viability assay (AID 1919867); details: ATP luminescence, 48 h; series mostly up to 45.8 µM; also: nearly all actives have a fitted effect of over 40% in size; also: potency is read from the fitted curve at half-maximal effect;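 as to viability (% of DMSO): 100% = DMSO-only wells and 0% = wells with media alone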
Outline: as §1

[10] = Quantitative High-Throughput drug screen in 47 multiple myeloma cell lines against the NCATS MIPE library collection: UTMC2_PLB cell viability assay (AID 1919868); details: CellTiter-Glo ATP luminescence, 48 h; viability (% of DMSO control): at 45.8 µM (top of the series);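 also: 100% = DMSO-only wells and 0% = media-only wells without cells; nearly all actives have a fitted effect of over 55% in size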
Outline: as §1

[11] = Quantitative High-Throughput drug screen in 47 multiple myeloma cell lines against the NCATS MIPE library collection: PE2_PLB cell viability assay (AID 1919869); details: PE2_PLB myeloma cells viability, ATP luminescence, 48 h; series mostly up to 45.8 µM
Outline: as §1

[12] = Quantitative High-Throughput drug screen in 47 multiple myeloma cell lines against the NCATS MIPE library collection: PCM6_Riken cell viability assay (AID 1919870); details: CellTiter-Glo ATP, 48 h; series mostly up to 45.8 µM; also: nearly all actives have a fitted effect of over 30% in size; also: potency is read from the fitted curve at half-maximal effect
Outline: as §1

[13] = Quantitative High-Throughput drug screen in 47 multiple myeloma cell lines against the NCATS MIPE library collection: RPMI8226_ATCC cell viability assay (AID 1919871); details: RPMI8226 myeloma viability, CellTiter-Glo ATP luminescence, 48 h; series mostly up to 45.8 µM; also: nearly all actives have a fitted effect of over 30% in size; also: potency is read from the fitted curve at half-maximal effect
Outline: as §1

[14] = Quantitative High-Throughput drug screen in 47 multiple myeloma cell lines against the NCATS MIPE library collection: OPM2_DSMZ cell viability assay (AID 1919872); details: OPM2 myeloma viability, CellTiter-Glo ATP luminescence, 48 h; series mostly up to 45.8 µM; also: nearly all actives have a fitted effect of over 30% in size
Outline: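 Primary qHTS used for cherry-picking: cells at 500/well, library compounds for 48 h (37C, 5% CO2), luminescent ATP assay.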

[15] = Quantitative High-Throughput drug screen in 47 multiple myeloma cell lines against the NCATS MIPE library collection: L363_DSMZ cell viability assay (AID 1918984); details: L363 myeloma viability, CellTiter-Glo ATP luminescence, 48 h; series mostly up to 45.8 µM; also: nearly all actives have a fitted effect of over 40% in size; also: potency is read from the fitted curve at half-maximal effect
Outline: as §1

[16] = Quantitative High-Throughput drug screen in 47 multiple myeloma cell lines against the NCATS MIPE library collection: OPM1_PLB cell viability assay (AID 1918989); details: CellTiter-Glo, 48 h; series mostly up to 45.8 µM; also: nearly all actives have a fitted effect of over 40% in size; also: potency is read from the fitted curve at half-maximal effect
Outline: as §1

[17] = Quantitative High-Throughput drug screen in 47 multiple myeloma cell lines against the NCATS MIPE library collection: LP1_DSMZ cell viability assay (AID 1918982); details: LP1 myeloma viability, CellTiter-Glo ATP luminescence, 48 h; series mostly up to 45.8 µM; also: nearly all actives have a fitted effect of over 35% in size; also: potency is read from the fitted curve at half-maximal effect
Outline: as §1

[18] = Quantitative High-Throughput drug screen in 47 multiple myeloma cell lines against the NCATS MIPE library collection: OCIMY7_PLB cell viability assay (AID 1918987); details: OCI-MY7 myeloma viability, CellTiter-Glo ATP, 48 h; viability (% of DMSO): at 45.8 µM (top of the series); also: nearly all actives have a fitted effect of over 65% in size; also: potency is read from the fitted curve at half-maximal effect
Outline: as §1

[19] = Quantitative High-Throughput drug screen in 47 multiple myeloma cell lines against the NCATS MIPE library collection: XG1_PLB cell viability assay (AID 1919866); details: CellTiter-Glo ATP, 48 h; series mostly up to 45.8 µM; also: nearly all actives have a fitted effect of over 35% in size; also: potency is read from the fitted curve at half-maximal effect
Outline: as §1

O=C(NNC(=O)c1ccc(CNS(=O)(=O)c2ccc(F)c(Cl)c2)cc1)c1ccccc1
inactive: Potency [1] | Potency [2] | Potency [3] | Potency [4] | Potency [5] | viability [6] 126% | Potency [7] | Potency [8] | Potency [9] | Potency [10] | Potency [11] | Potency [12] | Potency [13] | Potency [14]

C[C@]12CCC(=O)C=C1[C@@H]1CC1[C@H]1[C@H]3[C@@H]4C[C@H]4[C@@]4(CCC(=O)O4)[C@@]3(C)CC[C@H]12 (some centres undefined)
active: Potency [13] 18.7 µM
inactive: Potency [1] | Potency [2] | Potency [3] | Potency [15] | Potency [16] | Potency [7] | Potency [9] | Potency [11] | Potency [12] | Potency [14]

CCCCCCCCCCCCc1ccc(S(=O)(=O)Nc2nncs2)cc1
active: Potency [2] 18.7 µM
inactive: Potency [1] | Potency [17] | Potency [3] | Potency [15] | Potency [4] | Potency [5] | Potency [16] | Potency [7] | Potency [8] | Potency [9] | Potency [10] | Potency [12]

NC(=O)c1ncn([C@@H]2O[C@H](CO)[C@@H](O)[C@@H]2O)c1N
inactive: Potency [1] | Potency [2] | Potency [17] | Potency [3] | Potency [4] | Potency [16] | viability [6] 159% | Potency [7] | Potency [8] | Potency [11] | Potency [12] | Potency [13] | Potency [14]

C#C[C@]1(O)CC[C@@H]2[C@@H]3CCC4=CC(=O)CC[C@@H]4[C@H]3CC[C@@]21CC
inactive: Potency [1] | Potency [2] | Potency [17] | Potency [3] | Potency [4] | Potency [18] | Potency [7] | Potency [8] | Potency [19] | Potency [10] | Potency [11] | Potency [12] | Potency [14]
active: Potency [15] 0.0083 µM | Potency [5] 18.7 µM

O=C1NC(O)CCN1[C@@H]1O[C@H](CO)[C@H](O)[C@H]1O (some centres undefined)
inactive: Potency [1] | Potency [2] | Potency [3] | viability [6] 122% | Potency [7] | Potency [8] | Potency [11] | Potency [14]
active: Potency [17] 5.9 µM | Potency [19] 11.8 µM

Nc1nc(=O)n([C@H]2C[C@H](O)[C@@H](CO)O2)cc1F
inactive: Potency [1] | Potency [2] | Potency [17] | Potency [5] | viability [6] 129% | Potency [11] | Potency [13] | Potency [14]
active: Potency [4] 0.0026 µM | Potency [18] 0.526 µM | Potency [16] 0.0469 µM | Potency [19] 0.0118 µM | Potency [12] 0.059 µM

O=C(O)CCCCC(CCSCc1ccccc1)SCc1ccccc1 (centres undefined)
inactive: Potency [1] | Potency [2] | Potency [4] | Potency [11] | Potency [13] | Potency [14]
active: Potency [15] 13.2 µM | Potency [9] 16.6 µM

c1coc(CNc2ncnc3nc[nH]c23)c1
inactive: Potency [1] | Potency [2] | Potency [17] | Potency [8] | Potency [19] | Potency [10] | Potency [14]
active: Potency [15] 11.8 µM | Potency [5] 2.09 µM | Potency [9] 18.7 µM

Cc1c2oc3c(C)ccc(C(=O)NC4C(=O)NC(C(C)C)C(=O)N5CCCC5C(=O)N(C)CC(=O)N(C)C(C(C)C)C(=O)OC4C)c3nc-2c(C(=O)NC2C(=O)NC(C(C)C)C(=O)N3CCCC3C(=O)N(C)CC(=O)N(C)C(C(C)C)C(=O)OC2C)c(N)c1=O (centres undefined) (I: TVP[Sar][NMeV] / II: TVP[Sar][NMeV]; ester I:1-I:C, II:1-II:C; linker I:N-II:N via Actinocin(9to1); configuration not given here)
inactive: Potency [1] | Potency [2] | Potency [17] | Potency [3] | Potency [15] | Potency [4] | Potency [18] | Potency [5] | viability [6] -11% | Potency [7] | Potency [8] | Potency [19] | Potency [10] | Potency [11] | Potency [12] | Potency [13] | Potency [14]

CC(=O)OCC(=O)[C@@]1(O)CC[C@H]2[C@@H]3CCC4=CC(=O)CC[C@]4(C)[C@@H]3C(=O)C[C@@]21C
inactive: Potency [1] | Potency [2] | Potency [17] | Potency [3] | Potency [15] | Potency [4] | Potency [5] | Potency [16] | Potency [7] | Potency [8] | Potency [19] | Potency [11] | Potency [12] | Potency [13] | Potency [14]

Cc1cc(O)c2c(c1)C(=O)c1cccc(O)c1C2=O
inactive: Potency [1] | Potency [17] | Potency [3] | Potency [15] | Potency [4] | Potency [18] | Potency [16] | Potency [8] | Potency [19] | Potency [11] | Potency [12] | Potency [13] | Potency [14]

Nc1ccn(C2CO[C@H](CO)O2)c(=O)n1 (some centres undefined)
inactive: Potency [1] | Potency [2] | Potency [17] | Potency [15] | Potency [16] | Potency [7] | Potency [8] | Potency [19] | Potency [11] | Potency [12] | Potency [13] | Potency [14]

From PubChem BioAssay (NCATS)
